# Assay results from PubChem BioAssay (Tox21).
# Where “and” joins values, the source holds several entries; their conditions need not be identical. Identical values can stand only once. Records with an inconclusive call do not appear. Entries that show only a call come without a potency. Some structures have more than one record in an assay (separate samples or runs), and their calls can disagree. Calls of active or inactive are those of the source. Unless noted, the call rests on the fitted dose curve; in most records, active means well fitted curve in the direction sought with a large enough effect in the repeat runs; inconclusive means weak or mixed curves; inactive means no such curve, though single readings can be large; an effect the other way counts as inactive or inconclusive.
# What was measured:
# [1] = target: Estrogen receptor beta (Homo sapiens) (UniProt Q92731); assay: qHTS assay to identify small molecule agonists of the estrogen receptor beta (ER-beta) signaling pathway (AID 1259377; active means well fitted activation curve with a large enough effect in the signal ratio in the repeat runs, not every such curve was filed as active; the % refers to the signal ratio)
# Sequence of Estrogen receptor beta (Homo sapiens) (Q92731 whole entry, looked up): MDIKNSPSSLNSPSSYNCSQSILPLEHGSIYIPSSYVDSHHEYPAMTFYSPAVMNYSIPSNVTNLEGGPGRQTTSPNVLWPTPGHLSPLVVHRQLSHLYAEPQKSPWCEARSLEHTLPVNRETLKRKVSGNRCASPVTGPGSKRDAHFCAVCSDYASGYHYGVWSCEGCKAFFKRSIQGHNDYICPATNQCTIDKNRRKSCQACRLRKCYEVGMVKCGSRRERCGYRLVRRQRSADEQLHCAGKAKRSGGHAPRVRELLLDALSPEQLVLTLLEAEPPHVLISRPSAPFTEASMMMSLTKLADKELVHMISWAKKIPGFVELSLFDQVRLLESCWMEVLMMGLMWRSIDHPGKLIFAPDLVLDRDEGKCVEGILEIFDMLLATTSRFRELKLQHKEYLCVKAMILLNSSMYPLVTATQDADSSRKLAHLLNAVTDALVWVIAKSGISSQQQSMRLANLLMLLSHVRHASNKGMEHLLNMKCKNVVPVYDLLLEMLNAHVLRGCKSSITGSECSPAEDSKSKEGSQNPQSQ
# How it was run: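 HEK293T ER-beta-UAS-bla; 2% charcoal-stripped FBS; cells pre-incubated 6 hr, compound 16 hr, 37C/5% CO2; LiveBLAzer B/G FRET substrate 2 h RT; fluorescence intensity read.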
# [2] = target: Estrogen receptor beta (Homo sapiens) (UniProt Q92731); assay: qHTS assay to identify small molecule antagonists of the estrogen receptor beta (ER-beta) signaling pathway (AID 1259378; active means well fitted inhibition curve with a large enough effect in the signal ratio in the repeat runs, not every such curve was filed as active; the % refers to the signal ratio)
# How it was run: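 ER-beta-UAS-bla HEK293T (GripTite) cells in 2% charcoal-stripped FBS medium were preincubated 6 hr at 37C, dosed with compound, then stimulated with 1 nM E2 (final) for 16 hr; beta-lactamase reporter read by B/G FRET fluorescence after 2 hr substrate loading.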
# [3] = qHTS assay to identify small molecule agonists of the androgen receptor (AR) signaling pathway in the presence of an antagonist - cell viability counter screen (AID 1259379);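 further: MDA-kb2 human breast cancer cells carrying an MMTV luciferase reporter; series mostly up to about 92 µM; nearly all actives have a fitted effect of over 25% in size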
# How it was run: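 Cells: MDA-kb2 (MMTV-luc, AR and GR elements), 3,000/well, 5 hr settle. Added: nilutamide 3.0uM final, then compounds (15 conc.). Incubation: 16 hr, 37C, no CO2. Read-out: CellTiter-Fluor, 1 hr, fluorescence.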
# [4] = qHTS assay to identify small molecule agonists of the estrogen receptor beta (ER-beta) signaling pathway - cell viability counter screen (AID 1259380); further: nearly all actives have a fitted effect of over 30% in size; further: potency means the concentration at half of the fitted maximal effect
# How it was run: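 HEK293T ER-beta-UAS-bla; 2% CS-FBS; 6 hr pre-plate, 16 hr cpd at 37C/5% CO2; LiveBLAzer read first, then CellTiter-Glo 30 min RT, luminescence.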
# [5] = target: Androgen receptor (Homo sapiens) (UniProt P10275); assay: qHTS assay to identify small molecule agonists of the androgen receptor (AR) signaling pathway in the presence of an antagonist (AID 1259381; calls by dose curve; further: nearly all actives have a fitted effect of over 15% in size)
# Sequence of Androgen receptor (Homo sapiens) (P10275 whole entry, looked up): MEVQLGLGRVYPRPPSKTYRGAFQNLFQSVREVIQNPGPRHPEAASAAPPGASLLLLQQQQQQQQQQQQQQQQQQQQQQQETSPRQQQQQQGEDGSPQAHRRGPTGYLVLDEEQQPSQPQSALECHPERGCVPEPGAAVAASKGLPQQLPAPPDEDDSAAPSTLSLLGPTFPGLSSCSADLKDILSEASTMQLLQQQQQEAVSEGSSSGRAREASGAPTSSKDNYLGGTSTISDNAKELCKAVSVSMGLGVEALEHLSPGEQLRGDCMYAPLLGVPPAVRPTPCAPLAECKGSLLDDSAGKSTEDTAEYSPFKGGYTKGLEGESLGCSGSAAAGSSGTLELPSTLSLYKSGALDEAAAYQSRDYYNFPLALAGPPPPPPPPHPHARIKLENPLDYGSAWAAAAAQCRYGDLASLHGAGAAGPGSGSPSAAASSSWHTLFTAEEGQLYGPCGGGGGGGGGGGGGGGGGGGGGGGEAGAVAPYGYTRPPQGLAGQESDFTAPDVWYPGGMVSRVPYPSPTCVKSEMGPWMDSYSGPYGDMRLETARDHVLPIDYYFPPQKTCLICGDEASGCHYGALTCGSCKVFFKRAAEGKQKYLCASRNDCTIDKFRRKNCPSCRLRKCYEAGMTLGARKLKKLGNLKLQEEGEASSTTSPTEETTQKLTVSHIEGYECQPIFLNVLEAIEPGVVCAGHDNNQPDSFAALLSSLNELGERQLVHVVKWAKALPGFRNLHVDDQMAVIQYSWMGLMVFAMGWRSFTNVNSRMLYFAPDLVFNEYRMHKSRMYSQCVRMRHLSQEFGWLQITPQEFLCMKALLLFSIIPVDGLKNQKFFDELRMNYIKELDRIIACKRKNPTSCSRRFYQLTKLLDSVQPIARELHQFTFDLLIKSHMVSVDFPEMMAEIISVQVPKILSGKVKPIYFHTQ
# How it was run: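 MDA-kb2 cells, 3,000/well, rested 5hr at 37C/0% CO2 → nilutamide 3.0uM final or buffer → compounds, 15 conc. → 16hr at 37C → ONE-Glo, 30min RT → luminescence.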
# [6] = qHTS assay to identify small molecule antagonists of the estrogen receptor beta (ER-beta) signaling pathway - cell viability counter screen (AID 1259382); further: series mostly up to about 92 µM; nearly all actives have a fitted effect of over 55% in size
# How it was run: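 Cells: ER-beta-UAS-bla HEK293T, 2,000/well, 2% CS-FBS, 6 hr settle. Cpd + E2 (1nM final), 16 hr, 37C/5% CO2. Bla FRET substrate 2 hr RT, then CellTiter-Glo 30 min RT, luminescence.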
# [7] = target: Estrogen receptor (Homo sapiens) (UniProt P03372); assay: qHTS assay to identify small molecule agonists of the estrogen receptor alpha (ER-alpha) signaling pathway in the presence of an antagonist (AID 1259383; calls by dose curve; further: nearly all actives have a fitted effect of over 15% in size; further: potency means the concentration at half of the fitted maximal effect; on activation: top concentration of the series differs between compounds)
# Sequence of Estrogen receptor (Homo sapiens) (P03372 whole entry, looked up): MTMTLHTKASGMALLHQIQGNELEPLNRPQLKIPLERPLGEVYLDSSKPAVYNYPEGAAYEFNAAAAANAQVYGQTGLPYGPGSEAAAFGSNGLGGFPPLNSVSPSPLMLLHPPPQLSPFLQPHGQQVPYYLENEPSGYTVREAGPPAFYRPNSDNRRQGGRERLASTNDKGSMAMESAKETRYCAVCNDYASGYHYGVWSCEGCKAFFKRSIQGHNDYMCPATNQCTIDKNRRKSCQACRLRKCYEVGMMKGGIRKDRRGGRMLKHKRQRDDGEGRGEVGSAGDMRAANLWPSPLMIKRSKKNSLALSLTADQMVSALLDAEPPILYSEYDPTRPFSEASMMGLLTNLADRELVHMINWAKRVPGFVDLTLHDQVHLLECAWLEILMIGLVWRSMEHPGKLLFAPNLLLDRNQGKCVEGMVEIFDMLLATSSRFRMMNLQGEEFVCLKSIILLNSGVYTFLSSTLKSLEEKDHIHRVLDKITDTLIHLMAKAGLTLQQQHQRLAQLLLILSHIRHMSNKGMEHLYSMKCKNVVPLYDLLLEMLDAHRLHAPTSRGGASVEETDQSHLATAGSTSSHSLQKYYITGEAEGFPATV
# How it was run: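 VM7Luc4E2, endog. ER-alpha + 4×ERE-luc; charcoal-stripped FBS, phenol red-free, 5 d; 24hr plating; +10.0nM ICI-182,780 (final); cpds 15 conc, 22hr, 37C/5% CO2; ONE-Glo luminescence.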
# [8] = target: Thyrotropin receptor (Homo sapiens) (UniProt P16473); assay: qHTS assay to identify small molecule antagonists of the thyroid stimulating hormone receptor (TSHR) signaling pathway (AID 1259385; calls by dose curve; further: nearly all actives have a fitted effect of over 20% in size)
# Sequence of Thyrotropin receptor (Homo sapiens) (P16473 whole entry, looked up): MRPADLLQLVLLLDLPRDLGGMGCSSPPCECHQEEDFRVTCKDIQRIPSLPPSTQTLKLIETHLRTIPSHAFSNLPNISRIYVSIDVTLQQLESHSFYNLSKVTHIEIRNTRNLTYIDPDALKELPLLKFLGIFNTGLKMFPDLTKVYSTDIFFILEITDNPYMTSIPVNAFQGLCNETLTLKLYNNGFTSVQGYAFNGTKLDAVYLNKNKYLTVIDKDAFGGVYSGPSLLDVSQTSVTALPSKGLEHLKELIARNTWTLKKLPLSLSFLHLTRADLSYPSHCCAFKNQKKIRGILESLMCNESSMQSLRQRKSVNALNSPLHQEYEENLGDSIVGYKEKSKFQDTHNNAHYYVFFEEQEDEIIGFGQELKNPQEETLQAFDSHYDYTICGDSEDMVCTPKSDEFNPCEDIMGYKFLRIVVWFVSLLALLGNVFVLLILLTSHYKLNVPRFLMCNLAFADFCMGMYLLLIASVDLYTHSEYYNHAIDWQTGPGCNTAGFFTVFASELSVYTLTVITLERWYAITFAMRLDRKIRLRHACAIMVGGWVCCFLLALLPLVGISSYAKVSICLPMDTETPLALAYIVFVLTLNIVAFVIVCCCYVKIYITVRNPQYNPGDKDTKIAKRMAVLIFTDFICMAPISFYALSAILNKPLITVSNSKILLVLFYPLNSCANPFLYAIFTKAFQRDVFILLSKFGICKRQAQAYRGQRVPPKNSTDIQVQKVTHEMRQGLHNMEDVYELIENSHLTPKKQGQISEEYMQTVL
# How it was run: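 TSHR-HEK293 cells were plated and held 18 h at 37C/5% CO2, then given compound plus Ro20-1724 and stimulated with TSH at 1.5 ng/mL final. After 30 min at room temperature, cAMP was detected with cAMP-d2/anti-cAMP-cryptate (1 h) by fluorescence.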
# [9] = qHTS assay to identify small molecule agonists of the estrogen receptor alpha (ER-alpha) signaling pathway in the presence of an antagonist - cell viability counter screen (AID 1259386);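 further: series mostly up to about 92 µM; cells exposed to compounds for 22 h at 37 °C before the viability read; nearly all actives have a fitted effect of over 30% in size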
# How it was run: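 VM7Luc4E2, stripped-serum pre-culture 5 d; 24hr plating; +ICI-182,780 10.0nM final; cpds 15 conc, 22hr, 37C/5% CO2; CellTiter-Fluor added at 21hr, fluorescence 1hr later.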
# [10] = qHTS assay to identify small molecule agonists or antagonists of the thyroid stimulating hormone receptor (TSHR) signaling pathway - wild type cell line counter screen (AID 1259384; calls by dose curve)
# How it was run: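 Wild-type HEK293 cells were plated 18 h at 37 C/5% CO2, pin-dosed with compound plus Ro20-1724 medium, held 30 min at room temperature, then given cAMP-d2 and anti-cAMP-cryptate; fluorescence was read after 1 h. Fifteen concentrations, triplicate.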
SMILES,Potency [1],Potency [2],Potency [3],Potency [4],outcome [5],Potency [6],Potency [7],Potency [8],Potency [9],Potency [10],"activity, negative = inhibition [2]","activity change, negative = cytotoxicity [4]"
O=[N+]([O-])c1ccccc1C(F)(F)F,inactive,inactive,inactive,inactive,inactive,inactive,59.8 µM (active) and inactive,inactive,inactive,,,
COc1c(Cl)ccc(Cl)c1C(=O)O,inactive,inactive,inactive,inactive,,inactive,inactive,inactive,inactive,inactive,,
CCCCCCCCCCCCCC(=O)O,inactive,inactive,inactive,43.1 µM (active) and 61.1 µM (active),,inactive,inactive,inactive,inactive,inactive,,
O=C(Cl)c1ccc(C(=O)Cl)cc1,inactive,inactive,inactive,inactive,,inactive,inactive,inactive,inactive,inactive,,
NC(=O)NC(N)=O,inactive,inactive,inactive,inactive,,inactive,inactive,inactive,inactive,inactive,,
Cc1ccc([N+](=O)[O-])cc1N,inactive,inactive,inactive,inactive,,inactive,inactive,inactive,inactive,inactive,,
OCC(O)CS (stereo not drawn),inactive,inactive,inactive,inactive,inactive,inactive,inactive,inactive,inactive,inactive,,
COc1ccc([C@@H]2CC(=O)c3c(O)cc(O[C@@H]4O[C@H](CO[C@@H]5O[C@@H](C)[C@H](O)[C@@H](O)[C@H]5O)[C@@H](O)[C@H](O)[C@H]4O)cc3O2)cc1OC,inactive,inactive,inactive,inactive,,inactive,inactive,inactive,inactive,inactive,,
C[Si](C)(C)N[Si](C)(C)C,inactive,inactive,inactive,inactive,,inactive,inactive,inactive,inactive,inactive,,
O=C1C(N(CO)C(=O)NCO)N(CO)C(=O)N1CO (stereo not drawn),inactive,inactive,inactive,inactive,,inactive,inactive,inactive,inactive,inactive,,
Nc1cccc(C(F)(F)F)c1,inactive,inactive,inactive,inactive,,inactive,inactive,inactive,inactive,inactive,,
CC(=O)CC(=O)N(C)C,inactive,inactive,inactive,inactive,,inactive,inactive,inactive,inactive,inactive,,
C1CCCNCC1,inactive,inactive,inactive,inactive,,inactive,inactive,inactive,inactive,inactive,,
CCc1cccc(O)c1,inactive,inactive,inactive,inactive,,inactive,inactive,inactive,inactive,inactive,,
CN=C(NC#N)NCCSCc1nc[nH]c1C,inactive,inactive,inactive,inactive,,inactive,inactive,inactive,inactive,inactive,,
CC(C)(CO)CO,inactive,inactive,inactive,inactive,inactive,inactive,inactive,inactive,inactive,inactive,,
CO[Si](CCCNCCN)(OC)OC,inactive,inactive,inactive,inactive,inactive,inactive,,inactive,inactive,inactive,,
CCCCCCC(=O)O,inactive,inactive,inactive,inactive,,inactive,inactive,inactive,inactive,inactive,,
O=C1CCCCCCCCCCC1,inactive,inactive,inactive,inactive,,inactive,inactive,inactive,inactive,inactive,,
CCCCCCCCC(=O)O,inactive,inactive,inactive,inactive,,inactive,inactive,inactive,inactive,inactive,,
OCC(CO)(CO)CO,inactive,inactive,inactive,inactive,,inactive,inactive,inactive,inactive,inactive,,
CC(C)c1ccc(C(C)C)cc1,inactive,inactive,inactive,inactive,,inactive,inactive,inactive,inactive,inactive,,
CC(C=O)Cc1ccc(C(C)(C)C)cc1 (stereo not drawn),inactive,inactive,inactive,inactive,inactive,inactive,,inactive,inactive,inactive,,
Cc1ccncc1,inactive,inactive,inactive,inactive,,inactive,inactive,inactive,inactive,inactive,,
CCc1cccc(CC)c1N,inactive,inactive,inactive,inactive,inactive,inactive,inactive,inactive,inactive,inactive,,

SMILES,Potency [1],Potency [2],Potency [3],Potency [4],outcome [5],Potency [6],Potency [7],Potency [8],Potency [9],Potency [10],"activity, negative = inhibition [2]","activity change, negative = cytotoxicity [4]"
CCCCCCCCO,inactive,inactive,inactive,inactive,,inactive,inactive,inactive,inactive,inactive,,
N#CCC(=O)O,inactive,inactive,inactive,inactive,,inactive,inactive,inactive,inactive,inactive,,
CC(C)=CCC/C(C)=C/C=O,inactive,inactive,inactive,inactive,,inactive,inactive,inactive,inactive,inactive,,
CCCN(CCC)C(=O)SCC,inactive,inactive,inactive,inactive,inactive,inactive,inactive,inactive,inactive,inactive,,
CCCCCCCCCCCC(=O)N(C)CC(=O)O,inactive,,inactive,,,inactive,inactive,inactive,inactive,inactive,1.54% [at 8.39 µM] (inactive),-3.5% [at 8.39 µM] (inactive)
O=[N+]([O-])c1cc(C(F)(F)F)ccc1Cl,inactive,inactive,inactive,inactive,inactive,inactive,,inactive,inactive,inactive,,
Cc1cc(C)cc(O)c1,inactive,inactive,inactive,inactive,,inactive,inactive,inactive,inactive,inactive,,
CCCCC(=O)O,inactive,inactive,inactive,inactive,,inactive,inactive,inactive,inactive,inactive,,
COc1c2ccoc2cc2oc(=O)ccc12,inactive,inactive,inactive,inactive,,inactive,inactive,inactive,inactive,inactive,,
COc1cc(NC(=O)CC(C)=O)c(OC)cc1Cl,inactive,inactive,inactive,inactive,,inactive,inactive,inactive,inactive,inactive,,
C=CC(C)(C)C,inactive,inactive,inactive,inactive,,inactive,inactive,inactive,inactive,inactive,,
CC/C=C(\C(=O)N[C@@H]1C(=O)N2C(C(=O)OCOC(=O)C(C)(C)C)=C(COC(N)=O)CS[C@H]12)c1csc(N)n1,inactive,inactive,inactive,inactive,,inactive,inactive,inactive,inactive,inactive,,
O=Cc1ccc(CO)o1,inactive,inactive,inactive,inactive,,inactive,inactive,inactive,inactive,inactive,,
CC/C(C)=N/O,inactive,inactive,inactive,inactive,,inactive,,inactive,inactive,inactive,,
COC(=O)OC,inactive,inactive,inactive,inactive,,inactive,,inactive,inactive,inactive,,
CN1Cc2c(N)cccc2C(c2ccccc2)C1 (stereo not drawn),inactive,inactive,inactive,inactive,,inactive,,inactive,inactive,inactive,,
OC[C@H]1O[C@@H](Oc2ccc(O)cc2)[C@H](O)[C@@H](O)[C@@H]1O,,,inactive,inactive,,inactive,inactive,inactive,inactive,inactive,,
C[n+]1ccn(CCO)c1,inactive,inactive,inactive,inactive,,inactive,,,inactive,,,
CC(=O)OC[C@H]1O[C@@](COC(C)=O)(O[C@H]2O[C@H](COC(C)=O)[C@@H](OC(C)=O)[C@H](OC(C)=O)[C@H]2OC(C)=O)[C@@H](OC(C)=O)[C@@H]1OC(C)=O,inactive,inactive,inactive,inactive,,inactive,,inactive,inactive,inactive,,
CC(=O)Nc1ccc(CC(=O)O)cc1,,,inactive,inactive,,inactive,inactive,inactive,inactive,inactive,,
Nc1nc(N)c2nc(-c3ccccc3)c(N)nc2n1,,,inactive,69.4 µM (active) and inactive,inactive,inactive,inactive,inactive,inactive,inactive,,
CC(=O)C(C)C,inactive,inactive,inactive,inactive,,inactive,inactive,,inactive,,,
COC(=O)/C=C\C(=O)OC,inactive,inactive,inactive,inactive,,inactive,,inactive,inactive,inactive,,
CN1CCCC1=O,inactive,inactive,inactive,inactive,,inactive,inactive,,inactive,,,
